Assay outcomes: PubChem BioAssay, National Center for Advancing Translational Sciences (NCATS)
The list is not random: actives were taken first. Their share in the collection is about 9.3%.
Rab9 prom act – activators of Rab9 promoter; Huh7 Rab9 promoter-luciferase reporter, luminescence, 24 h; Potency, µM (titrated, usually from 9.22 µM), inactives show at the highest dose activation, negative = inhibition, actives largely listed as activators; 2.8% of 320,000 active; AID 485297; note: % of control where 0% means no effect; nearly all actives have a fitted effect of over 60% in size
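Stable Rab9-luc Huh7, 1500 cells/well, 2 h settle; cmpd in DMSO, 24 h, 37 °C/5% CO2; luciferase reagent 10 min RT; luminescence.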
FLuc counter – inhibits or activates purified firefly luciferase, miR-21 counter-screen. P08659. purified FLuc, Km substrates, luminescence inhibition. Potency, µM (top dose mostly 57.5 µM), without a hit: at the highest dose activity change, negative = inhibition, hits mostly inhibitors. 6.9% of 360,000 active;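 note: plate controls were vehicle for no effect and reference inhibitor for full effect; nearly all actives have a fitted effect of over 55% in size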
Target sequence (P08659 whole entry, looked up): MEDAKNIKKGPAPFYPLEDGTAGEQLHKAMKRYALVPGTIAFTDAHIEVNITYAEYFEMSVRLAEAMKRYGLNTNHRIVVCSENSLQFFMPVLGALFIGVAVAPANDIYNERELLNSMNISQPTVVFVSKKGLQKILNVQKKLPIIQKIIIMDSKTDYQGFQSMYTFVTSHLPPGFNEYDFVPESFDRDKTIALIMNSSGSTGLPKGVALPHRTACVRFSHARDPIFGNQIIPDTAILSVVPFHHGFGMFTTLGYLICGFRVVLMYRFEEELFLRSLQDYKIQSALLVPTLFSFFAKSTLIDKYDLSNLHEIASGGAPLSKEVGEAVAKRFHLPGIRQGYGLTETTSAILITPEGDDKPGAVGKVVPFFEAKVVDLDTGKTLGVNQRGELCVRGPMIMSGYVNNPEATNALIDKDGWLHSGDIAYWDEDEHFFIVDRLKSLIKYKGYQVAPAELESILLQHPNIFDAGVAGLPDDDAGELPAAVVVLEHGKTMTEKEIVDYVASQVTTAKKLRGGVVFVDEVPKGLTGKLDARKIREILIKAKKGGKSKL
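Biochemical qHTS of compounds, final roughly 60 µM downward over six points, against 10 nM purified firefly luciferase using Km concentrations of substrates (10 uM D-luciferin, 10 uM ATP) in Tris acetate pH 7.5 buffer; luminescence output.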
NPC1 prom act – activators of NPC1 promoter | Huh7 NPC1 promoter luciferase reporter, 24 h | Potency, µM (highest dose often 9.22 µM), inactives show top-dose activation, usual class: activators | 2.4% of 320,000 active | AID 485313; note: % of control where 0% means no effect; nearly all actives have a fitted effect of over 60% in size
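In 1536-well qHTS, Huh7 cells harboring an NPC1 promoter–luciferase construct received compound for 24 h; activation was quantified by luminescence following luciferase reagent addition.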
ELG1 repair inh – blocks ELG1-dependent DNA repair in HEK293T cells; AID 504467; HEK293T ELG1-luciferase reporter, luminescence, 16 h; DNA damage induced by 5-fluorouridine; 2.3% of 330,000 active; Potency, µM (highest dose often 46.1 µM), for inactives: top-dose activity change, negative = inhibition, actives largely listed as inhibitors; note: % is set by controls: 0 for no effect and ±100 for the full control effect; nearly all actives have a fitted effect of over 55% in size
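In this reporter screen, reduction of luminescence relative to DMSO vehicle indicated activity. Compounds and 5-fluorouridine were added together to 2,000 cells per well, incubated for 16 hr at 37 °C, then developed with ONE-Glo.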
SMN2 splice up – enhancers of SMN2 splice variant expression | HEK293 SMN2-luciferase splicing reporter, luminescence, 30-36 h | Potency, µM (titrated, usually from 46.1 µM), inactives show at the top dose activity change, positive = activation, actives largely listed as activators | 2.8% of 210,000 active | AID 1458; note: % of control where 0% means no effect; nearly all actives have a fitted effect of over 55% in size
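HEK293 cells carry an SMN2 […]–luciferase reporter in which exon 7 inclusion puts luciferase in frame. Cells were plated 10-12 h before compound addition, then incubated 30-36 h at 37C. ONE-Glo luminescence was read; sodium butyrate at 4.5 mM final served as control.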
ELG1 genotox – inducers of genotoxicity in HEK293T ELG1-luciferase cells; 1.3% of 330,000 active; AID 504466; HEK293T ELG1-luciferase reporter, luminescence, 16 h; Potency, µM (titrated, usually from 46 µM), for inactives: at the highest dose activity change, positive = activation, usual class: activators; note: % of control where 0% means no effect; nearly all actives have a fitted effect of over 60% in size
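Cells (2,000/well) expressing the ELG1-luciferase fusion are dosed by pin tool and kept 16 hr at 37 °C, 5% CO2. Signal comes from ONE-Glo luciferase reagent after 30 min at room temperature.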
Active calls of the source: *; ? = inconclusive; nt = no result given; [ ] = remark or other dose. Calls come from the whole dose curve; as a rule, active = well fitted curve in the direction sought with a large enough effect; inconclusive = small, poorly fitted or top-dose-only effect, or another doubt; inactive = no such curve, though single readings can be large; an effect the other way counts as inactive or inconclusive. Potency is the fitted concentration of half-maximal effect.

SMILES | Rab9 prom act | FLuc counter | NPC1 prom act | ELG1 repair inh | SMN2 splice up | ELG1 genotox
CC(C)OC(=O)c1cccc(-c2ccc(C=O)o2)c1 | 15% | ? | 17% | ? | 13µM* | ?
COc1ccc(OC)c(NC(=O)Nc2cccc3ccccc23)c1 | -2% | 4% | -2% | -20% | -17% | 6%
Cc1cc(C)c(OCC(=O)NCC2COc3ccccc3O2)c(C)c1 (configuration not stated) | 1% | nt | -2% | -1% | nt | 1%
CC(C)c1ccc(C(=O)NC2=NCCS2)cc1 | 0.4µM* | 1.9µM* | 0.56µM* | ? | 2µM* | 1.6µM*
COc1ccc(/C=C/c2c(-c3ccc(OC)cc3)oc3ccccc23)cc1 | 0% | -11% | 6% | 15% | nt | -1%
O=C(Nc1nc2ccsc2c(=O)s1)C1CCC1 | ? | 19µM* | ? | ? | nt | ?
Cc1ccc(C(=O)Oc2ccc3ccc(=O)oc3c2)cc1 | 0% | 2.4µM* | -4% | 29% | nt | 2%
Cc1ccccc1CNC(=O)Cc1ccccc1[N+](=O)[O-] | 4µM* | 17µM* | ? | ? | 14µM* | ?
CCCn1c(N)c(NCCN2CCOCC2)c(=O)[nH]c1=O | 7% | -2% | -5% | 10% | 3% | -2%
O=C(/C=C/c1ccccc1)Nc1sc2c(c1C(=O)O)CCC2 | ? | 17µM* | ? | ? | nt | -1%
O=C(c1cc(-c2ccccc2Cl)nc2ccccc12)N1CCC1 | -2% | -2% | -8% | -1% | nt | -1%
CCc1ccc2nc(N3C(=O)C(O)=C(C(=O)c4ccco4)C3c3cccs3)sc2c1 (configuration not stated) | 1% | ? | -5% | ? | ? | 5%
CCCc1cc2c(=O)c(-c3nc4ccccc4s3)c(COCC(=O)O)oc2cc1O | ? | 9.5µM* | 2% | ? | 51% | 6%
O=C(Nc1ccc(C(=O)N2CCN(c3ccccc3F)CC2)cc1)c1nsc2ccccc12 | nt | 5.4µM* | nt | nt | nt | nt
O=C(Nc1ccccc1C(=O)N/N=C/c1ccco1)c1ccc(F)cc1 | -4% | 8.5µM* | -2% | 10% | 14% | -1%
COC(=O)C1C(=O)c2c([nH]c(C(=O)OC3CCCCC3)c2C)CC1C (configuration not stated) | 2.8µM* | 1.7µM* | 2.8µM* | ? | 13µM* | ?
Cc1ccc(N2C(=O)Nc3cc(Cl)c(Cl)cc3N2O)cc1Cl | 0% | 17µM* | -1% | -2% | -19% | 1%
CCOC(=O)c1c(C)[nH]c(C)c1S(=O)(=O)N1CCCC(C(=O)Nc2ccc(OC)c(OC)c2)C1 (configuration not stated) | nt | 3% | nt | nt | nt | nt
Cn1c(=O)c2[nH]c(CCCCC(=O)O)nc2n(C)c1=O | nt | nt | nt | nt | 2%[9.22 µM] | nt
CCCCNC(=S)N1CCN(C(c2ccccc2)c2ccccc2)CC1 | 3% | -1% | -5% | 21µM* | -27% | -6%
COc1ccccc1[C@@]1(C)ON(c2ccccc2C(F)(F)F)C1=O | -5% | 4% | -12% | 18µM* | nt | -3%
Cc1ccc(C(=O)Nc2nnc(CC(=O)N/N=C/c3ccc(O)c(O)c3)s2)cc1 | -5% | 4.8µM* | 20% | ? | nt | 6%
Cc1ccc2cc3cc(C(=O)N4CCCCC4C)oc3nc2c1 (configuration not stated) | 1.6µM* | 3µM* | 1.4µM* | ? | 11µM* | ?
COc1ccc(/C=C/C(=O)c2c(C)cc(C)[nH]c2=O)c2ccccc12 | -9% | 2% | -9% | ? | nt | -3%
CCCCOc1ccc(C(=O)C(CN2CCOCC2)c2ccccc2)cc1 (configuration not stated) | -26% | 6% | -10% | ? | -115% | -19%
SMILES | Rab9 prom act | FLuc counter | NPC1 prom act | ELG1 repair inh | SMN2 splice up | ELG1 genotox
CC1(C)NC(=O)N(CCOCCOc2ccc3ccccc3c2Br)C1=O | 9%[1.84 µM] | ? | 19% | ? | 7% | ?
COc1ccc(Br)cc1CNC(=O)Cn1nc(C)n2c(cc3cc(F)ccc32)c1=O | nt | 4% | nt | nt | 4% | nt
COc1ccccc1NC(=O)Nc1nc(CC(=O)Nc2cccc(F)c2)cs1 | 8% | 17µM* | -6% | ? | nt | -9%
COc1ccc(CNc2nc(-c3ccco3)nn2C(=O)CC(C)C)cc1 | nt | nt | nt | nt | 13µM* | nt
CCOC(=O)CNC(=O)c1sc2ncnc(N3CCc4ccccc4C3)c2c1C | -1% | -16% | -4% | 18µM* | 13% | -14%
COCCCNC(=O)C[C@H]1C[C@H](C(=O)N2CCCCC2)[C@@]2(CCc3ccccc3)c3[nH]c4ccc(Cl)cc4c3CCN2C1=O | nt | nt | nt | 21µM* | nt | -2%
CC(=O)Oc1oc(-c2ccccc2)nc1C=Nc1ccccc1 | 17% | -19% | -6% | 23% | 6% | 4%
Cc1ccc2nc(-c3ccc(NC(=O)CSc4nccc(=O)[nH]4)cc3)sc2c1 | 0.4µM* | 2.7µM* | 1.4µM* | ? | 8.9µM* | ?
Cc1cc(/C=C2/C(=N)N3C(=NC2=O)SN=C3S(C)(=O)=O)c(C)n1-c1ccccc1F | 3.2µM* | 0.3µM* | 3.2µM* | ? | 13µM* | -3%
CC(C)[C@H](NC(=O)c1ccc(C(C)(C)C)cc1)C(=O)N1CCN(Cc2ccc3c(c2)OCO3)CC1 | nt | nt | nt | 16µM* | nt | -2%
CCCN1CCC(=O)N([C@H](CSc2ccc(Br)cc2)c2ccccc2)CC1 | ? | 17µM* | 22% | ? | nt | 12%
c1ccc(COc2ccc3nocc3c2)cc1 | 2µM* | 7.6µM* | 3.2µM* | ? | nt | ?
CC1CC(C)CN(C(=O)CN2C(=O)NC3(CCCCCCC3)C2=O)C1 (configuration not stated) | -6% | 6% | -5% | -16% | nt | -1%
N/C(=N\OC(=O)c1ccccc1[N+](=O)[O-])c1ccccn1 | 1.6µM* | 2.1µM* | 1.8µM* | ? | -5% | ?
CS(=O)(=O)C1=NSC2=NC(=O)/C(=C\c3cccn3-c3ccc(Cl)cc3)C(=N)N21 | -10% | -1% | 0% | 16% | 10% | 1%
CC(=O)N(C)c1ccc(NC(=S)Nc2ccccc2)cc1 | -2% | -3% | 8% | ? | 1% | 15%
O=C(Nc1cc(=O)[nH]c(=O)[nH]1)c1cc(Cl)ccc1Cl | -9% | 1% | -31% | ? | nt | 2%[9.26 µM]
